Source: PubChem BioAssay (NCATS)
Results filed as inconclusive are left out. Activity calls are given as the source filed them. Unless noted, calls come from the whole dose curve; as a rule, active = well fitted curve in the direction sought with a large enough effect; inconclusive = small, poorly fitted or top-dose-only effect, or another doubt; inactive = no such curve, though single readings can be large; an effect the other way counts as inactive or inconclusive.

Experiments:
[1] = target: Lysosomal acid glucosylceramidase (Homo sapiens) (UniProt P04062); assay: Glucocerebrosidase-p2 (AID 348; in the data active = potency below about 10 µM; note: potency is the fitted concentration of half-maximal effect); settings: purified GBA, blue fluorogenic substrate, 40 min
In short: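 Normal human glucocerebrosidase (0.2 nM) with blue fluorogenic substrate (80 uM final) in citrate/phosphate pH 5.9 with 10mM sodium taurocholate, 0.01% tween-20; 40 min RT, NaOH/glycine stop; fluorescence Ex 365/Em 440; AC50 from a titration from 0.6 nM upwards.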

[2] = AP1 Signaling Pathway (AID 357; active = well fitted curve in either direction with a large enough effect, not every such curve was filed as active; note: % is set by controls: 0 for no effect and ±100 for the full control effect); settings: ME-180 AP-1-bla reporter, EGF-induced, beta-lactamase ratio, 5 h; at 7.69 µM (top of the series) unless noted
In short: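 ME-180 cells with beta-lactamase reporter under AP-1 response element, stimulated with EC50 EGF; compounds tested in titration series, 5 h at 37 °C. CCF4 substrate added 2.5 h at room temperature; 460/530 nm emission ratio gave %activity and AC50.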

[3] = NFAT Signaling Pathway (AID 444; active = well fitted curve in either direction with a large enough effect, not every such curve was filed as active;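 note: carbachol stimulus at about its EC50 of 1 µM final; % is set by controls: 0 for no effect and ±100 for the full control effect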); settings: Jurkat NFAT-bla M1, carbachol, beta-lactamase ratio, 5 h; at 7.69 µM (top of the series) unless noted
In short: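 Jurkat cells carrying an NFAT-driven β-lactamase reporter and co-transfected muscarinic M1 receptor were treated with compound plus carbachol (1 uM final, an EC50 level) for 5 h at 37 °C. CCF4 loading followed for 1 h at RT; 460/530 nm ratio gave %activity.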

[4] = Stat Signaling Pathway (AID 446; active = well fitted curve in either direction with a large enough effect, not every such curve was filed as active;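 note: ME-180 cervical cancer cells given 40 pM IL-6 alongside compound; SIE-controlled beta-lactamase reporter measured as 460/530 nm FRET emission ratio; % is set by controls: 0 for no effect and ±100 for the full control effect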); settings: ME-180 (cervical carcinoma) SIE beta-lactamase reporter, IL-6 stimulated, 5 h; at 7.69 µM (top of the series) unless noted
In short: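 Normalization used AC90 stimulation (300 pM IL-6) and AC90 inhibition (125 nM pan-JAK inhibitor at 40 pM IL-6). The underlying signal is SIE-driven beta-lactamase in ME-180 cells after 5 h IL-6 exposure with compound.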

[5] = target: Glucocorticoid receptor (Homo sapiens) (UniProt P04150); assay: GR-GFP Redistribution (AID 450;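 active = compounds whose dose series gives a full or clear partial fitted curve of increased nuclear translocation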; note: potency is the fitted concentration of half-maximal effect); settings: U2OS GR-GFP nuclear translocation, laser cytometry, 2 h
[6] = target: Glucocorticoid receptor (Homo sapiens) (UniProt P04150); assay: GR-EFC Redistribution (AID 451; calls by dose curve; note: potency is the fitted concentration of half-maximal effect); settings: CHO-K1 GR-EFC translocation, beta-gal luminescence, 2 h
In short: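 CHO-K1 cells stably expressing nuclear-localized β-gal enzyme acceptor and GR fused C-terminally to the enzyme donor fragment; ligand-driven nuclear translocation restores β-gal by complementation. Compounds titrated up to 46 uM final, 2 h at 37 °C; luminescence read.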

[7] = target: Mitogen-activated protein kinase 10 (Mus musculus) (UniProt Q61831); assay: JNK3 AlphaScreen Assay (AID 530; active = well fitted curve in either direction with a large enough effect, not every such curve was filed as active;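 note: kinase came from lysate of stimulated human HepG2 cells; signal reports phosphorylation of biotinylated GST-cJun 1-79 at Ser73 with 10 µM ATP; % is set by controls: 0 for no effect and ±100 for the full control effect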); settings: JNK3 lysate, c-Jun phosphorylation; series mostly up to 11.4 µM
In short: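 Phosphorylation of biotinylated GST-cJun(1-79) at Ser73 is measured by AlphaScreen proximity luminescence. Enzyme is JNK3 in HepG2 lysates activated with interleukin-1beta and tumor necrosis factor alpha; ATP is 10 uM final.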

[8] = target: 3',5'-cyclic-AMP phosphodiesterase 4B (Homo sapiens) (UniProt Q07343); assay: qHTS Assay for Inhibitors of PDE-IV (AID 607; active = well fitted activation curve with a large enough effect in the main read-out, with a control signal flat, not every such curve was filed as active; note: % of control where 0% means no effect); settings: HEK293 ACTOne CNG channel cells, membrane potential fluorescence; series mostly up to 22.9 µM
In short: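 HEK293 ACTOne cells with CNG channel (1000/well), endogenous PDE4; membrane potential dye, compounds up to 22.9 uM final. Fluorescence Ex 535/Em 590; RO 20-1724 (100 uM final) as reference.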

[9] = target: ATP-dependent 6-phosphofructokinase (Trypanosoma brucei brucei) (UniProt O15648); assay: qHTS Assay to Find Inhibitors of T. brucei phosphofructokinase: hit validation (AID 492961); settings: T. brucei PFK, ADP-Glo luminescence; series mostly up to 51.4 µM
In short: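 Reaction: 0.1 M triethanolamine pH 8.0, 5 mM MgCl2, F6P 0.5 mM, ATP 0.1 mM, PFK 1.25 nM, 45 min RT. Read-out: ADP-Glo luminescence. Analysis: concentration-response fits, classed by r2 and efficacy.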

[10] = qHTS profiling for inhibitors of Plasmodium falciparum proliferation (AID 504749); note: potency is the fitted concentration of half-maximal effect;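 for activity, negative = inhibition: 0% = DMSO vehicle and full inhibition = artemisinin control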; for all read-outs here: nearly all actives have a fitted effect of over 60% in size; settings: P. falciparum in erythrocytes, SYBR Green DNA, 72 h; for activity, negative = inhibition: at 28.7 µM (top of the series)
In short: (§1)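 Quantitative HTS: compounds pinned into medium, infected erythrocytes added (0.3% parasitemia, 2.5% hematocrit), 72 h culture at 37 C under 5% CO2. Saponin/Triton lysis with SYBR Green I, overnight RT, then fluorescence read.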

AS120 = assay: as above; settings: P. falciparum in erythrocytes, SYBR Green DNA, 72 h; series mostly up to 28.7 µM
In short: as §1

ATS189 = assay: as above; settings: P. falciparum in erythrocytes, SYBR Green DNA, 72 h; series mostly up to 28.7 µM
In short: as §1

W2 = assay: as above; settings: P. falciparum in erythrocytes, SYBR Green DNA, 72 h; series mostly up to 28.7 µM
In short: as §1

[11] = target: Cytochrome P450 1A2 (Homo sapiens) (UniProt P05177); assay: p450-cyp1a2 (AID 410; calls by dose curve; note: potency is the fitted concentration of half-maximal effect;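 for activity change, negative = inhibition: -100% = full effect of reference inhibitor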); settings: recombinant CYP1A2, luciferin-ME demethylation, luminescence; series mostly up to 11.4 µM
In short: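 Luminescent demethylation readout: Luciferin-ME (100uM, equal to Km) turned over by 20nM CYP1A2 for 60 min at room temperature after NADPH regeneration addition, following 10 min compound preincubation. Normalization used 57 uM furafylline as full inhibition.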

[12] = target: Cytochrome P450 3A4 (Homo sapiens) (UniProt P08684); assay: qHTS Assay for Activators of Cytochrome P450 3A4 (AID 885); settings: recombinant CYP3A4, Luciferin-PPXE luminescence, 60 min; series mostly up to 11.4 µM; note: nearly all actives have a fitted effect of over 65% in size
In short: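 Human CYP3A4 dealkylates Luciferin-PPXE to luciferin, which luciferase detection converts to light. Substrate was at its KM (25uM), buffer 200mM KPO4, reaction 60 min at RT.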

[13] = target: Cytochrome P450 2C9 (Homo sapiens) (UniProt P11712); assay: qHTS Assay for Inhibitors and Substrates of Cytochrome P450 2C9 (AID 883); settings: recombinant CYP2C9, luciferin-H luminescence, 60 min; series mostly up to 11.4 µM; note: % is set by controls: 0 for no effect and ±100 for the full control effect; nearly all actives have a fitted effect of over 60% in size
In short: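 CYP2C9 deoxyluciferin hydroxylation, 37C, 60 min with NADPH regeneration; 10nM enzyme, 100uM Luciferin-H (KM). Glo detection reagent stopped reaction; luminescence normalized to sulphaphenazole (57uM) full inhibition.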

[14] = target: Cytochrome P450 3A4 (Homo sapiens) (UniProt P08684); assay: qHTS Assay for Inhibitors and Substrates of Cytochrome P450 3A4 (AID 884); settings: recombinant CYP3A4, Luciferin-PPXE luminescence; series mostly up to 57.1 µM; note: % is set by controls: 0 for no effect and ±100 for the full control effect; nearly all actives have a fitted effect of over 50% in size
In short: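 Luminescent readout of luciferin produced by CYP3A4 (20 nM) dealkylation of Luciferin-PPXE, 25 uM (its KM). NADPH-driven reaction ran 60 min at RT after 10 min compound preincubation; data scaled to 57 uM ketoconazole as 100% inhibition.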

[15] = target: Cytochrome P450 2D6 (Homo sapiens) (UniProt P10635); assay: qHTS Assay for Inhibitors and Substrates of Cytochrome P450 2D6 (AID 891); settings: recombinant CYP2D6, luciferin-ME EGE luminescence; series mostly up to 11.4 µM; note: nearly all actives have a fitted effect of over 60% in size; note: potency is the fitted concentration of half-maximal effect
In short: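 Luminescent read-out of luciferin formed by 5 nM human CYP2D6 demethylating 30 uM Luciferin-ME EGE (Km level) over 60 min at room temperature after NADPH regeneration addition. Data normalized to full inhibition by 1.43 uM quinidine.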

[16] = target: Cytochrome P450 2C19 (Homo sapiens) (UniProt P33261); assay: qHTS Assay for Inhibitors and Substrates of Cytochrome P450 2C19 (AID 899); settings: recombinant CYP2C19, luciferin-H EGE luminescence; series mostly up to 11.4 µM; note: % is set by controls: 0 for no effect and ±100 for the full control effect; nearly all actives have a fitted effect of over 60% in size
In short: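 In 50mM KPO4, the reaction held 5nM enzyme and KM-level (10uM) Luciferin-H EGE; it ran 60 min at 37C after NADPH regeneration and a 10 min compound preincubation. Luminescence values were scaled to 57uM ketoconazole as complete inhibition.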

Chain of Lysosomal acid glucosylceramidase (Homo sapiens) (P04062 whole entry, looked up): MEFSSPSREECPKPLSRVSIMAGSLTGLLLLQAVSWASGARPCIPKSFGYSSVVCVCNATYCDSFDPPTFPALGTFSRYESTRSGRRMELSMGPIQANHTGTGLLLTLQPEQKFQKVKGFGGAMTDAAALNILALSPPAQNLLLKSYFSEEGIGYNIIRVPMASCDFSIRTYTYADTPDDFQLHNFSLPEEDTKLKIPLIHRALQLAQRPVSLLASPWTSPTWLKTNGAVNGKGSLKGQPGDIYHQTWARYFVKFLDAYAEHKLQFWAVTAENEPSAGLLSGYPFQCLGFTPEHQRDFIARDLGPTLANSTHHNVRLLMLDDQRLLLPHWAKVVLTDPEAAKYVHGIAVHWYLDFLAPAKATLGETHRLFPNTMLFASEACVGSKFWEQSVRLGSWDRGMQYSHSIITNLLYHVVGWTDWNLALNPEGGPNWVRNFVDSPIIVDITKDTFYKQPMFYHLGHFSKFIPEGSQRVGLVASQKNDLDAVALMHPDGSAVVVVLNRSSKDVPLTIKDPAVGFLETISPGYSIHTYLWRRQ
Chain of Cytochrome P450 1A2 (Homo sapiens) (P05177 whole entry, looked up): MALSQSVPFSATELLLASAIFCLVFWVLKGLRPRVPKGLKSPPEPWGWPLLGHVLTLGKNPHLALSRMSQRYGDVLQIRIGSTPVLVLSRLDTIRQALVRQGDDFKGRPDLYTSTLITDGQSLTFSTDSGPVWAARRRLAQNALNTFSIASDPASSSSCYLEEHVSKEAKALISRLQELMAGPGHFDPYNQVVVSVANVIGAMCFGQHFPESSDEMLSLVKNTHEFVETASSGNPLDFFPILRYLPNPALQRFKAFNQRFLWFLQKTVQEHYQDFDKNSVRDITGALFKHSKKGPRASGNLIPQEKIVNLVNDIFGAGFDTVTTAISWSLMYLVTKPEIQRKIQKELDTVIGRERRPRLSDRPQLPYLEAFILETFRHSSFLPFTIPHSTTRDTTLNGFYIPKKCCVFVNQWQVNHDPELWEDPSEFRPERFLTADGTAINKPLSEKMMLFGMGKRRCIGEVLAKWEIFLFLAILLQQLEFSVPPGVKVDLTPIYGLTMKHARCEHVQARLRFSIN
Chain of 3',5'-cyclic-AMP phosphodiesterase 4B (Homo sapiens) (Q07343 whole entry, looked up): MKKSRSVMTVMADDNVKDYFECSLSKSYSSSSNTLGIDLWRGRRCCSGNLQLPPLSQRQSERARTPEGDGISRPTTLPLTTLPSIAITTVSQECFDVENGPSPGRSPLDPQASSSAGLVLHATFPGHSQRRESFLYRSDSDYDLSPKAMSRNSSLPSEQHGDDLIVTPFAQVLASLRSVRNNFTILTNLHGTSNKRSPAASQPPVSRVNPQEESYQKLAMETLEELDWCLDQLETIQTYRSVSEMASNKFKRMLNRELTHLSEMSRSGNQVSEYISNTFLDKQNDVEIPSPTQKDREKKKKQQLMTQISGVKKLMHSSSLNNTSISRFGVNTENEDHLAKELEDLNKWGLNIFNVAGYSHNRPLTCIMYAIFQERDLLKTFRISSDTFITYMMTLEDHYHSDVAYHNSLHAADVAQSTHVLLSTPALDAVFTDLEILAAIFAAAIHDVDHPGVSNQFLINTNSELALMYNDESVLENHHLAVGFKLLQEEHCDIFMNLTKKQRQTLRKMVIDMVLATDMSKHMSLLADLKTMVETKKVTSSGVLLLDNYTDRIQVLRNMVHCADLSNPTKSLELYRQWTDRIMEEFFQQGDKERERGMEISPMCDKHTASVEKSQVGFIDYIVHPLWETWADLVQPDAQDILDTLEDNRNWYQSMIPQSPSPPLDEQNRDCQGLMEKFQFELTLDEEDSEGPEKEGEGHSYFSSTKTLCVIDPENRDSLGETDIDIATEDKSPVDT
Chain of Glucocorticoid receptor (Homo sapiens) (P04150 whole entry, looked up, the tested form may be a part): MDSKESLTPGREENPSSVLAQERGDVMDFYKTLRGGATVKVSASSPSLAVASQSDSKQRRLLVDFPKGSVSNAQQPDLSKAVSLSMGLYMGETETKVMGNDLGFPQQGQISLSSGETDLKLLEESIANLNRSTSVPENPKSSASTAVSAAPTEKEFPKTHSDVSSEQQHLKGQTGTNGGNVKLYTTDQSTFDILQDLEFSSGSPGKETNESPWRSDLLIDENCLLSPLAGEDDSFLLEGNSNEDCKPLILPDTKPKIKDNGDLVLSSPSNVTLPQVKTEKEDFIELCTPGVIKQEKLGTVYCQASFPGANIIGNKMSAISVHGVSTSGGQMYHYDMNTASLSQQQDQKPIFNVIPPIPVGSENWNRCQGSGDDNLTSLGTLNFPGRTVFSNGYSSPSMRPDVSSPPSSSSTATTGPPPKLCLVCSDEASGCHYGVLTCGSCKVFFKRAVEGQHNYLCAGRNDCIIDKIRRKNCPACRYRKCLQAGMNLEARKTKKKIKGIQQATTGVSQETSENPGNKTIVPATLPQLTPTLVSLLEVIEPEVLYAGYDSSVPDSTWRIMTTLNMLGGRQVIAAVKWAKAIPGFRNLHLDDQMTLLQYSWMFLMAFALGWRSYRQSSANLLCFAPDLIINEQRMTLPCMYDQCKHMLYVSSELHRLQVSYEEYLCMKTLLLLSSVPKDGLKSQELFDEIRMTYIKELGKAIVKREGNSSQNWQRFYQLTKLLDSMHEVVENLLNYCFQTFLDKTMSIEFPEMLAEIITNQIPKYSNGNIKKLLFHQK
Chain of Cytochrome P450 3A4 (Homo sapiens) (P08684 whole entry, looked up): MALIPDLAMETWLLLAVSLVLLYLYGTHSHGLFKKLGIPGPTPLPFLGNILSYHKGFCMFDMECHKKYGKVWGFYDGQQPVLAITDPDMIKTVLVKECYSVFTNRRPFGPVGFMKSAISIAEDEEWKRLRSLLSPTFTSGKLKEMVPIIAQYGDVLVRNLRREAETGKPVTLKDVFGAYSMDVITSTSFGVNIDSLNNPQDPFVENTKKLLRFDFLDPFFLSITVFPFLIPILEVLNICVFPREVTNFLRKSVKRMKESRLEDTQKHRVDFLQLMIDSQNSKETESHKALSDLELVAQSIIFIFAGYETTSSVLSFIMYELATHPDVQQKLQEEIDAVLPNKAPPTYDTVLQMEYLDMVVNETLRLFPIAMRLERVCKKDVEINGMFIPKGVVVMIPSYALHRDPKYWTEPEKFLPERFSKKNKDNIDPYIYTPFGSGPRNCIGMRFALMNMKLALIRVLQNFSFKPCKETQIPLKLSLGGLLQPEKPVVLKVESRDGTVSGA
Chain of Cytochrome P450 2D6 (Homo sapiens) (P10635 whole entry, looked up): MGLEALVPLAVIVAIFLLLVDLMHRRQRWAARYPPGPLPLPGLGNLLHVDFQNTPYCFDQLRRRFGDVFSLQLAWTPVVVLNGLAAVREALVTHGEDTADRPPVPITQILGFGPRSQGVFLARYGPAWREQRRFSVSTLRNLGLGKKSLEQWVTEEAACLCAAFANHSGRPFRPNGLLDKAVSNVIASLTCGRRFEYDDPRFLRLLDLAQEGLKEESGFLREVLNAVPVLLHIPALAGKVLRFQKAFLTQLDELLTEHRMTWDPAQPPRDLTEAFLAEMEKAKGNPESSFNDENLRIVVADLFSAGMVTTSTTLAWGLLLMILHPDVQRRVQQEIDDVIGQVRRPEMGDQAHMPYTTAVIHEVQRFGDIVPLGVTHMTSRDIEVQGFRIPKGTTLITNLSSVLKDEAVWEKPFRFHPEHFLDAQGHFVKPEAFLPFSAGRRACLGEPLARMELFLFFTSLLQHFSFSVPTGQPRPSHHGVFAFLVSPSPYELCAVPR
Chain of ATP-dependent 6-phosphofructokinase (Trypanosoma brucei brucei) (O15648 whole entry, looked up): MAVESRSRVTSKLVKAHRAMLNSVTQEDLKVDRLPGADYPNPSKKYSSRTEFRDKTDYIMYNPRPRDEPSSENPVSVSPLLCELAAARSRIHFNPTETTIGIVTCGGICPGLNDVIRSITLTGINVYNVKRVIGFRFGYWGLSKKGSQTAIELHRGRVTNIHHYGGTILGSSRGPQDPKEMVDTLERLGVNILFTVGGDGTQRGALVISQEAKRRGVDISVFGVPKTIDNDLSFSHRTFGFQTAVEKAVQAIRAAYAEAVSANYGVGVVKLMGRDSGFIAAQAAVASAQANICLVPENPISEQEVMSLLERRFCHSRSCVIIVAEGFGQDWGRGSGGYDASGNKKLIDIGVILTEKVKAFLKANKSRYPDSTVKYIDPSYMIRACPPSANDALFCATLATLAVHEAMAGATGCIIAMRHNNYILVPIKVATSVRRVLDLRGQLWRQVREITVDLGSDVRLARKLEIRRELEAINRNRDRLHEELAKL
Chain of Cytochrome P450 2C19 (Homo sapiens) (P33261 whole entry, looked up): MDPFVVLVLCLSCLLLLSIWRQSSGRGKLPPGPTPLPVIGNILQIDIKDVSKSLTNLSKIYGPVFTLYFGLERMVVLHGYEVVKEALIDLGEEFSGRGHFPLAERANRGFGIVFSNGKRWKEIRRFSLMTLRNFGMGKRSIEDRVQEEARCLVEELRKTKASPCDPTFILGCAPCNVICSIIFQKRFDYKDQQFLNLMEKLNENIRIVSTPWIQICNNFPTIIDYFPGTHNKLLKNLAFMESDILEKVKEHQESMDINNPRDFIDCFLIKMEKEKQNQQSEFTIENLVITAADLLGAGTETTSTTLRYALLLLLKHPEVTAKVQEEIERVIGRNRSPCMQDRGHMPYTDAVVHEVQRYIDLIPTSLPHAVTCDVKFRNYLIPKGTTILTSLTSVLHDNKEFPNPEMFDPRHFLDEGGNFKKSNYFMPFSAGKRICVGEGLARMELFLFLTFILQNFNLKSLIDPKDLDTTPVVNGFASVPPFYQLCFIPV

CC(C)(C)c1ccc(CN2CCN([C@H](c3ccccc3)c3ccc(Cl)cc3)CC2)cc1
inactive: Potency [1] > 11.4 µM | activity change, negative = inhibition [2] 2.89% | activity change, negative = inhibition [3] -9.36% | activity, negative = inhibition [4] 0.758% | Potency [5] > 46 µM | Potency [6] > 9.22 µM | Potency [7] | Potency [8] | outcome [9]
active: Potency ([10]; parasite line A) 7.94 µM | Potency ([10]; parasite line B) 12.6 µM | Potency (AS120) 7.94 µM | Potency (ATS189) 8.91 µM | Potency (W2) 3.38 µM

O=C(O)[C@@H]1[C@H](C(=O)O)[C@H]2C(=O)C=C[C@H]1N2Cc1ccccc1
inactive: Potency [1] > 11.4 µM | activity change, negative = inhibition [2] -5.73% | activity change, negative = inhibition [11] -3.9% [at 2.29 µM] | Potency [5] > 46 µM | Potency [6] > 9.22 µM | Potency [7] | Potency [8]

CCOC(=O)c1c2c(n3ccccc13)C(=O)c1ccccc1C2=O
inactive: Potency [1] > 11.4 µM | activity change, negative = inhibition [2] 19.9% | Potency [5] > 46 µM | Potency [6] > 9.22 µM | Potency [8] | Potency [12]
active: Potency [11] 0.1 µM

c1ccc(CNCCN2CCNCC2)nc1
inactive: Potency [1] > 11.4 µM | activity change, negative = inhibition [2] 4.86% | Potency [11] | Potency [5] > 46 µM | Potency [6] > 9.22 µM | Potency [7] | Potency [8] | Potency [13] | activity change, negative = inhibition [14] -5.12% [at 11.4 µM] | Potency [15] | Potency [16]

OC1CC2CC[C@H](C1)N2CCCN1c2ccccc2Sc2ccc(Cl)cc21 (some centres not stated)
active: Potency [15] 0.0631 µM
inactive: Potency [1] > 11.4 µM | activity change, negative = inhibition [2] 18.1% | Potency [11] | Potency [5] > 46 µM | Potency [6] > 9.22 µM | Potency [7] | Potency [8]

Cc1onc(-c2c(F)cccc2Cl)c1C(=O)N[C@@H]1C(=O)N2[C@H]1SC(C)(C)[C@H]2C(=O)O
inactive: Potency [1] > 11.4 µM | activity change, negative = inhibition [2] -24% | activity change, negative = inhibition [3] 13.8% | activity, negative = inhibition [4] 5.59% | Potency [5] > 46 µM | Potency [6] > 9.22 µM | Potency [7] | Potency [8] | outcome [9] | activity, negative = inhibition ([10]; parasite line A) 1.43% | activity, negative = inhibition ([10]; parasite line B) 6.57% | Potency (AS120) | Potency (ATS189) | Potency (W2)

O=S(=O)(O)c1ccc2c(N=Nc3cccc4ccccc34)c(O)c(S(=O)(=O)O)cc2c1
inactive: Potency [1] > 11.4 µM | activity change, negative = inhibition [2] -5.27% | activity change, negative = inhibition [3] -7.38% | activity, negative = inhibition [4] -0.528% | Potency [5] > 46 µM | Potency [6] > 9.22 µM
